Results filed as inconclusive are left out. Where a call stands in place of a potency, no number is given. Activity calls are given as the source filed them. The call rests on the fitted dose curve; in most records, active means well fitted activation curve with a large enough effect; inconclusive means small, poorly fitted or top-dose-only effect; inactive means flat fitted curve, though single readings scatter.

This experiment is described as follows: qHTS Assay for NPC1 Promoter Activators: Initial hit validation from the primary screen. In outline: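 Huh7 cells stably carrying NPC1 promoter-luciferase, 1500 cells per well in OP-MEM I with 10% FBS; compounds added after 2 hours and incubated 24 hours at 37C. Luminescence read 10 minutes after Amplite luciferase reagent.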
Background: qHTS replaces the single test concentration by a dilution series.
Potency means the concentration at half of the fitted maximal effect.

In the case of `O=C(c1cccc(Oc2ccc([N+](=O)[O-])cc2)c1)N1CCOCC1`, the Potency entry is “inactive”.
The value for `Cc1nc(-c2ccccn2)sc1C(=O)Nc1ccc(F)cc1F` was 15.8 µM (active); that for `CCCOP(=O)(c1ccc(N(C)C)cc1)C(O)c1cccnc1` (stereo not drawn) was “inactive”; that for `Cc1ccc(C(=O)NCc2ccc3c(c2)OCO3)cc1C` was 31.5 µM (active).
In the case of `CNC(=O)Cn1nc(C)c2ccccc2c1=O`, the Potency entry is “inactive”.
The value for `Cc1ccc2nc(Nc3ccc(Cl)cc3)c3nncn3c2c1` was “inactive”; that for `CCOCC(=O)Nc1c(C(=O)Nc2ccc3c(c2)OCCO3)oc2ccccc12` was 0.888 µM (active); that for `O=[N+]([O-])c1cnccc1Nc1ccc(F)cc1` was “inactive”.
As for `COc1ccccc1N(C(=O)c1snc(C(N)=O)c1N)C(C(=O)NC1CCCCC1)c1cccc(OC)c1OC` (stereo not drawn), the Potency result is “inactive”.
Consider `Cc1ccc(S(=O)(=O)N2CCN(c3cnn(C)c(=O)c3Cl)CC2)cc1`, for which the Potency result was “inactive”.
The value for `CCC(=O)N1c2ccccc2NC2=C(C(=O)CCC2)C1c1ccc(N(C)C)cc1` (stereo not drawn) was “inactive”.
Next, `O=CN1CCN(C(=O)c2ccccc2Cl)CC1`: “inactive”; `O=C(CSc1nnc(-c2ccc([N+](=O)[O-])cc2)o1)Nc1ccccn1`: 0.628 µM (active); `CCOC(=O)c1cc2sccc2n1CC(=O)N1CCCc2ccccc21`: “inactive”.
Consider `CC(C)C1(CCNC(=O)c2cccs2)CCOC(C)(C)C1` (stereo not drawn), for which the Potency result was “inactive”.
Next, `C=CCOC(=O)N1CCN(c2cccc(C(F)(F)F)c2)CC1`: “inactive”; `O=C(C1COc2ccccc2O1)N1CCN(S(=O)(=O)c2ccccc2)CC1` (stereo not drawn): “inactive”.
The value for `NNC(=O)c1cccc(S(=O)(=O)Nc2cc(Cl)ccc2Cl)c1` was “inactive”; that for `CC(C)(C)NC(=S)NNC(=O)c1ccc2ncccc2c1` was 3.53 µM (active).
As for `CC1=C(C(=O)OC2CCCC(C)C2)C(c2ccccc2)NC(=O)N1` (stereo not drawn), the Potency result was “inactive”.
Take `CCCCCCOc1ccc(OC(=O)c2cccnc2)cc1`: the Potency was 19.9 µM (active).
For `O=C(NNC(=O)C1COc2ccccc2O1)c1ccccc1O` (stereo not drawn), the Potency entry was “inactive”.
Next, `O=C(c1cc2cc(Br)ccc2[nH]1)N1CCc2ccccc21`: 12.5 µM (active); `CCCNC(=O)C1CCN(S(=O)(=O)c2ccc3[nH]c(=O)ccc3c2)CC1`: “inactive”.
Turning to `CCCCCCC(=O)Nc1ccc(C(=O)N/N=C/c2cccnc2)cc1`, the Potency entry was “inactive”.
In the case of `O=C(CN1C(=O)COc2ccc(Cl)cc21)NCC1CCCO1` (stereo not drawn), the Potency entry is “inactive”.
`O=C(O)C1=CC[C@@H](c2ccc(Cl)cc2)N(S(=O)(=O)c2ccc(Cl)cc2)[C@H]1c1ccccc1`: the Potency result was “inactive”.
With `COc1ccc(/C=C\C(=O)c2c(O)ccc3c(C)cc(=O)oc23)cc1OC`, the Potency result is “inactive”.
In the case of `O=C(NC1CCCC1)C(c1ccc(F)cc1)N(C(=O)c1csnn1)c1ccccc1` (stereo not drawn), the Potency result is “inactive”.
On to `CC(=O)NC(CCCN1C(=O)c2ccccc2C1=O)c1nnn(C)n1` (stereo not drawn), for which the Potency entry is “inactive”.
For the molecule `Cc1ccc(N=Cc2sc(O)c3ccccc23)c(C)c1`, the Potency is 1.77 µM (active).
On to `Cc1cc(C)c2c(N)c(C(=O)Nc3ccc([N+](=O)[O-])cc3)sc2n1`, for which the Potency is 0.396 µM (active).
The value for `CCC(C)(C)NC(=O)C(c1ccc(OC)cc1)N(Cc1cccs1)C(=O)CCC(=O)Nc1cc(C)on1` (stereo not drawn) was “inactive”; that for `NC(=O)C1(NC(=O)[C@@H]2CC3(CC(c4cccc(NC(=O)[C@@H]5CCC(=O)N5)c4)=NO3)CN2C(=O)c2ccccc2)CC1` (stereo partly drawn) was “inactive”.
With `Cc1ccc(CNC(=O)Nc2ccc(C)cc2)cc1`, the Potency is 25 µM (active).
For the molecule `COCc1cc(C)nc(N/N=C/c2ccc(-c3ccc(Cl)cc3[N+](=O)[O-])o2)c1C#N`, the Potency entry was “inactive”.
Next, `COc1ccccc1OCCCC(=O)NCc1ccco1`: “inactive”; `COC(=O)c1ccccc1S(=O)(=O)NNC(=O)Nc1ccccc1`: 12.5 µM (active); `CCN(Cc1nc2cc(Cl)ccc2c(=O)[nH]1)C(=O)C1CC(=O)N(c2cccc3ccccc23)C1` (stereo not drawn): “inactive”.
As for `Cc1ccc(C(=O)Nc2ccc(N3CCN(C)CC3)nc2)cc1`, the Potency is 31.5 µM (active).
`CCCCn1c(Nc2ccc(OC)cc2)nc2ccccc21`: the Potency result is “inactive”.
Regarding `Cc1nn(CCCC(=O)NCc2ccc(F)cc2)c(C)c1[N+](=O)[O-]`, the Potency entry was “inactive”.
For the molecule `COc1ccc(NC(=O)Nc2ccc(Cc3ccncc3)cc2)cc1OC`, the Potency result is “inactive”.
With `Nc1nc(SCCO)[nH]c(=O)c1NC(=O)c1ccco1`, the Potency result is “inactive”.
For `CCc1cc(C(=O)Nc2ccccc2)cs1`, the Potency is 2.23 µM (active).
In the case of `O=C(COc1ccccc1F)Nc1ccc(-c2nc3ccccc3s2)cc1`, the Potency is 0.25 µM (active).
For the molecule `Cc1nc(-c2ccc(S(=O)(=O)Oc3ccc(Cl)cc3Cl)s2)cs1`, the Potency entry was “inactive”.
Regarding `CCOC(=O)c1csc(COc2ccc(OC)cc2)n1`, the Potency is 0.705 µM (active).

The values above are taken from PubChem BioAssay AID493203 (National Center for Advancing Translational Sciences (NCATS), 2011).
